Data published in the supplement of paper PMC6555819.

These sequences were tested on PPARg DBDmut:RXRa IVT, anti-PPARg (DBD mutation: PPARg1 K132A/R137A, NR concentration 270 nM, RXRa partner concentration 90 nM) (assay: PBM binding z-score (relative to random genomic background probes); higher = stronger binding; sequences stand for … in GC…GCGATTGACAGCGTAGAATGAAGG).
Procedure, shortened: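 Custom Agilent 4×180K protein-binding microarrays carried double-stranded probes. Their 34-nt variable regions held direct-repeat seeds, single-nucleotide variants, half-site ablations and random human genomic background sequences. Arrays were incubated 1 h with ligand-free nuclear receptor dimers in PBS pH 7.4, 2% milk, 0.02% Triton X-100, 1 mM DTT, 0.2 mg/mL BSA and 0.4 mg/ml salmon testes DNA. Antibodies against each partner (one per run) detected binding, and scanned fluorescence was regression-normalized. Binding z-scores use random background probes as reference.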

| Sequence | PBM binding z-score |
| --- | --- |
| CCAACTAGGTCAGAACAGGACAGTGAAGGATGAT | 2.08 |
| CATACAGGGTCAGCTAGGCCAGAGAAGGGACGGC | 0.932 |
| TGAATGACGTTATAAGATCAGGGAACGTTGCAAA | 1.11 |
| ATCTCTCGGTAACCAAGTTCAGTGAATGCCGAAC | 0.5 |
| CCTAGCAGGCCAATCTGGGTCACCCAAGGCTTGA | -0.253 |
| GCTTGTCGATCAAGGTTAAGAAAGACTAAGCTAA | 0.163 |
| ATATGTAGGTTAAGGGTCACTCAGGTTGGTTCGC | 1.94 |
| GCTGCTAGGTTAGGTTGGTCAGCTAACGGGTACG | -1.46 |
| ATCGAAAGGTCGACGAGGTGAGTGTACACCGTTT | 1.21 |
| CAAACTAGGTCACGAAAGGTCAAGGTCGAATGAC | 5.16 |
| TAGCCTAGGTCAGATGGGGCCAGTATACGCTATA | -0.854 |
| ATCGCAAGGTCGTGAGGTGAGTATACAGAAAGGC | 0.877 |
| TAGCATAGGTCATGGGCCAGTATACCACGCGAAC | 0.682 |
| TCTGCTAGGTCAGCTGGTCAGCTAACGAGCTGCC | -0.25 |
| GCTGTTAGGTCAGGTTGGTCAGCTAACGGGTACG | -0.586 |
| TCGGCTAGGTCAGTTGGTCAGCTAACGAGCTGCC | -0.718 |
| CCCATTAGTTGACCATAAGGGCAACCGAAGCTCG | 0.0546 |
| TAGCTTAGGTCATTGGGCCAGTATAGTACGCATC | 0.561 |
| CCTTACGGGGCACTGACAGGTTATAGCATTTGGA | -0.296 |
| TCGAGTAGGTTACCGATGGGGCATTCAGCTTTCT | -0.681 |

| Sequence | PBM binding z-score |
| --- | --- |
| TCTATTAGTTGATTAGGGCATCCGAAACAGCGGA | 0.865 |
| TCTGCTAGGTCGGTTGGTCAGCTAACGAGCTGCC | -0.109 |
| CGAACTAGGTCAGAACATGACAGTGAAGGATGAT | 2.34 |
| TTACCAAGGTGAGCCGAGGTCGTTGATCCAACTC | 0.0524 |
| CAAACTAGGTCACCGGAAGGTCAACGTCCGCATG | 2.66 |
| CCTACTGGGCCACGAAAAGTCATTGATTCAGTGA | -0.0211 |
| AATACAGGGTCATCGTAGACCAGAGTACGCACAG | 1.62 |
| CCTTACGGGTCACTCCAGGCTATAGCATCGGAGT | -0.0425 |
| CCACACAGGTGAAAGGTAACTCAGTCTGGTACGC | 0.0609 |
| TCCGACAGGTGAAGGTAACTCAGGTACGCAGTCG | -0.595 |
| ATCGATAGGTCGACGAGGTGAGTATACACCGTTT | 0.958 |
| TAGCCTAGGTCATGCAGGCCAGTATAGTGTCGGC | 0.61 |
| CGTCCAACGTCAGAGAGGTCAGTGAATGCCGAGT | -0.788 |
| CCCTACGGGTCACTGACAGGTTATAGCATTTGGA | -0.15 |
| AGAATGAGGTTACCAAACATCAGGGAAACGCTTG | 1.44 |
| CCTACTGGGCCATTCAGAGGTGATTGATCATATG | 0.186 |
| CCTACCAGGCCAGGGTCACTCAAGCATTTCGCTT | -1.07 |
| CGAACTAGGTCATCCAGGACAATGAATACATTGA | 3.32 |
| ACTAGTTGGTGAGCTGAGGTCACACACAATTCGG | 0.121 |
| CGTCCAAGCTCAAAGGTCAGTGAAGAGATGACGG | -0.175 |
